Compound activity from PubChem.
This is a sample that favours compounds with a hit; in the whole collection about 11% have one here.
Pf growth 96h: P. falciparum growth inhibition at 96 hour, primary screen for plastid delayed-death inhibitors | P. falciparum luciferase reporter growth, 96 h | Potency, µM (titrated, usually from 28.7 µM), for the others: at the highest dose activity change, negative = inhibition, most hits filed as inhibitors | 6.9% of 320,000 active | AID 504834
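Two-generation exposure (96 h) targets delayed-death phenotype. Reporter parasites carrying integrated firefly luciferase, in red cells at 2% hematocrit and 0.05% parasitemia final, kept at 37 C, 5% CO2; luminescence loss indicates inhibition.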
HCV inhibitor: blocks hepatitis C virus; Potency, µM (doses to about 41.8 µM), for inactives: at the highest dose activity change, negative = inhibition, most hits filed as inhibitors; 3.4% of 340,000 active; Huh7.5.1 HCVcc-Cre infection, luciferase reporter, 44 h; AID 651820
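A cell-based infection assay in which seeded cells (1,000 per well) receive test compound after 4 h, are inoculated with HCVcc-Cre at approximately 0.5 moi, and are incubated 44 h before luminescence detection.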
AmpC no deterg: AmpC beta-lactamase inhibition without detergent | P00811 | AmpC nitrocefin hydrolysis, absorbance 480 nm, 0.0001% Triton | Potency, µM (top dose mostly 57.1 µM), inactives show top-dose activity change, negative = inhibition, hits mostly inhibitors | 0.52% of 330,000 active | AID 485341;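 note: plate controls were no compound for no effect and no enzyme for full effect; nearly all actives have a fitted effect of over 20% in size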
Target sequence (P00811 whole entry, looked up): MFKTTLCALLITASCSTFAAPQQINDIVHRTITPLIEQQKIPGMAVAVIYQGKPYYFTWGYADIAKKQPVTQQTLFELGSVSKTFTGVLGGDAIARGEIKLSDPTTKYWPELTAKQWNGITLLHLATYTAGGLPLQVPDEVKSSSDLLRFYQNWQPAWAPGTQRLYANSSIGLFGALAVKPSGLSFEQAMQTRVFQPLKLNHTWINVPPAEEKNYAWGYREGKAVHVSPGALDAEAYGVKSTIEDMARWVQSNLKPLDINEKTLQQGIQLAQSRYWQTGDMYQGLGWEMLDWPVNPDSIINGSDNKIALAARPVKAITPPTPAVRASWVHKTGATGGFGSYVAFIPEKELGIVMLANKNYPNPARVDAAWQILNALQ
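AmpC (5.3 nM in the dispensed reagent) in 20 mM phosphate pH 7.0 with 0.01% (detergent screen) or 0.0001% Triton X-100 was preincubated with compounds for 15 min at room temperature. Nitrocefin was then added from an 800 uM solution, and hydrolysis was followed at 480 nm.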
AmpC inh detg: blocks E. coli AmpC beta-lactamase in detergent assay; Potency, µM (highest dose often 114 µM), inactives show at the highest dose activity change, negative = inhibition, usual class: inhibitors; AmpC hydrolysis of nitrocefin, absorbance 480 nm, 0.01% Triton; 0.041% of 370,000 active;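 note: 0% = no-compound wells and -100% = no-enzyme wells; nearly all actives have a fitted effect of over 25% in size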
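AmpC (5.3 nM in the dispensed reagent) in 20 mM phosphate pH 7.0 with 0.01% (detergent screen) or 0.0001% Triton X-100 was preincubated with compounds for 15 min at room temperature. Nitrocefin was then added from an 800 uM solution, and hydrolysis was followed at 480 nm.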
Pf growth 48h: P. falciparum growth inhibition at 48 hours (one generation) | 5.9% of 310,000 active | Potency, µM (series often up to 28.7 µM), without a hit: at the top dose activity change, negative = inhibition, hits mostly inhibitors | P. falciparum luciferase growth in erythrocytes, 48 h
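Luciferase-expressing parasites in RBCs, 2% Hct / 0.1% parasitemia final; RPMI 1640 + 0.5% Albumax; 37 C, 5% CO2, one generation; luminescence read-out, lower signal = inhibition.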
AMA1-RON2 inh: AMA1-RON2 (P. falciparum) interaction inhibition | AlphaScreen AMA1-biotinylated RON2 peptide binding | 0.2% of 360,000 active | Potency, µM (titrated, usually from 58.2 µM), for inactives: at the highest dose activity change, negative = inhibition, hits mostly inhibitors;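 note: 0% = vehicle wells and -100% = peptide control; nearly all actives have a fitted effect of over 45% in size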
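AMA1 (3D7) with his tag at 25 nM final met compounds first, then biotinylated RON2 peptide at 25 nM; detection used donor plus acceptor beads, 10 µg/mL apiece, read by AlphaScreen after 30 min at room temperature.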
Active calls of the source: *; ? = inconclusive; . = not tested or not shown. Calls come from the whole dose curve; as a rule, active = well fitted curve in the direction sought with a large enough effect; inconclusive = small, poorly fitted or top-dose-only effect, or another doubt; inactive = no such curve, though single readings can be large; an effect the other way counts as inactive or inconclusive. Unless noted, % is set by controls: 0 for no effect and ±100 for the full control effect; potency is the fitted concentration of half-maximal effect.

SMILES	Pf growth 96h	HCV inhibitor	AmpC no deterg	AmpC inh detg	Pf growth 48h	AMA1-RON2 inh
CC(C)(C)N1C(=O)[C@H]2[C@@H](c3ccc(Br)cc3)N3C(=O)N(c4cccc(Br)c4)C(=O)[C@@]3(Cc3ccccc3)[C@H]2C1=O	?	-10%	9%	-12%	?	7%
CCOc1ccc(C(=O)NCc2cccs2)cc1	0.66µM*	-8%	-1%	-16%	17%	-6%
COc1ccccc1Cc1nc2ccccc2nc1SCC(=O)N(C)c1ccc(F)cc1	.	.	.	3%	.	.
COc1ccc(-c2ccnc(-c3ccc(O)cc3)n2)cc1	21%	?	-29%	16%	19%	0%
O=C(CC1S/C(=N/N=C/c2c[nH]c3ccccc23)NC1=O)Nc1ccccc1 (configuration not stated)	101%	8%	25µM*	-3%	-7%	51%
COc1ccc(NC(=O)c2ccc([N+](=O)[O-])s2)c([N+](=O)[O-])c1	?	-8%	-29%	8%	47%	-4%
COc1ccc(CCNC(=O)C2CCCN(S(=O)(=O)c3cc(C)ccc3OC)C2)cc1OC (configuration not stated)	5.2µM*	7%	125%	-9%	12µM*	0%
CCOc1ccc(N=C2C(=O)N(CN3CCOCC3)c3ccccc32)cc1	13µM*	-9%	-15%	-4%	4%	-7%
CCCc1cc(NCCCCO)n2c(nc3ccccc32)c1C#N	3.3µM*	?	-4%	5%	9.3µM*	9%
CCOC(=O)N1CCN(C(=O)c2ccc(Cl)c(NC(=O)c3cccs3)c2)CC1	?	8%	107%	0%	10µM*	11%
COC(=O)C1=C(C)N(Cc2ccccc2)C(=NCCCCO)N[C@H]1c1ccccc1	?	1%	-14%	?	41%	-2%
COCCN(Cc1cc2c(C)cc(C)cc2nc1Cl)C(=O)c1ccccc1F	1.9µM*	?	-21%	-5%	?	6%
COc1cc(OC)c2cc(C(=O)N/N=C/c3cccc(OC)c3O)[nH]c2c1	?	8.9µM*	0.4µM*	-5%	?	99%
O=C(c1ccc2c(c1)N(Cc1ccc(F)cc1)C(=O)c1ccccc1S2(=O)=O)N1CCCCC1	.	.	.	-14%	.	.
CCOC(=O)C(=NCC1CCCO1)NNc1cc(Cl)ccc1Cl (configuration not stated)	10µM*	?	29%	-2%	?	?
COc1ccc(-c2ocnc2C(=O)N2CCN(C(c3ccccc3)c3ccccc3)CC2)cc1	-3%	?	47%	-5%	8.3µM*	?
O=C(c1ccc(Cl)c(S(=O)(=O)N2CCOCC2)c1)N(Cc1ccco1)Cc1cccs1	2.6µM*	?	27%	-11%	?	-10%
COc1ccc(N(CC(=O)NCc2ccc(C)cc2)S(=O)(=O)c2c(C)[nH]c(=O)[nH]c2=O)cc1	4.7µM*	20%	-22%	-2%	25%	0%
CCOC(=O)C1CCCN(S(=O)(=O)c2csc(C(N)=O)c2)C1 (configuration not stated)	.	.	.	11%	.	.
O=C(/C=C/c1ccccc1[N+](=O)[O-])Nc1cccc(S(=O)(=O)NC2=NCCCCC2)c1	.	3.2µM*	-28%	.	.	-6%
COCCCOc1cc(NCc2ccccc2)c2ncn(C(C)C)c2c1	.	?	56%	.	.	-24%
CC(C)(C)[C@H]1C=C(C(=O)N2CCN(Cc3ccccc3)CC2)O[C@@H](OCCCCO)C1	?	11%	162%	-6%	?	70%
CN(C(=O)CSc1nc(-c2ccccc2)cn1N)C(c1ccccc1)c1ccccc1	.	2%	-9%	0%	12µM*	-11%
CCn1c(=O)c2cc(C(=O)N(CCCOC(C)C)Cc3ccco3)sc2c2ccccc21	.	.	.	-12%	.	.
CC1=Nc2cc(C(=O)NCC3CCCO3)ccc2Sc2ccc(C)cc21 (configuration not stated)	-5%	11%	159%	-7%	?	-9%
COc1ccc(NC(=O)CN(C)C(=O)Cc2ccc(-c3ccccc3)cc2)cc1	?	?	-41%	-3%	?	14%
COc1ccc(C(C)NC(=O)C2CCCC2)cc1OC (configuration not stated)	-12%	11%	-14%	2%	?	2%
C#CCOCCOCCOCCNc1nc(N2CCN(C(=O)[C@H]([C@@H](C)CC)n3cc([C@@H](N)Cc4ccc(O)cc4)nn3)CC2)nc(N2CCN(C(=O)[C@H](Cc3ccc(O)cc3)n3cc([C@@H](N)C(C)CC)nn3)CC2)n1 (some centres not stated)	?	9%	192%	3%	?	-21%
Cc1ccccc1-c1nc(CS(=O)(=O)CC(=O)NCCCc2ccccc2)c(C)o1	.	.	.	1%	.	.
